Screening results deposited in PubChem BioAssay by University of Kansas High Throughput Screening Laboratory.
Shown is part of a subset that was picked to be rich in hits.
mHTT-CaM PPI inh = mutant huntingtin-calmodulin interaction inhibitors – biochemical, AlphaScreen, primary screen; 3.6% of 190,000 active; inhibition, % at 15 µM; P42858; AlphaScreen His-mHTT/GST-CaM binding, luminescence
Pf apPOL inh = Pf-apPOL inhibitors, biochemical, fluorescence; inhibition, % at 10 µM; Plasmodium falciparum apicoplast DNA polymerase (apPOL); 0.25% of 210,000 active; Recombinant Pf-apPOL, molecular beacon fluorescence, 1.5 h
Numbers stand for hits; - = inactive; . = not tested or not shown; ! = not confirmed by another sample. Rule as the data show it: active = inhibition above about 50%; inactive = the rest.

SMILES	mHTT-CaM PPI inh	Pf apPOL inh
CCOc1cc(-c2cc(OC)c(OC)c(OC)c2)cc(=O)c2c(C)oc(C)c12	-	-
O=C(NC1CCCCC1)C1CCc2sc(C(=O)N3CCCCC3)cc2C1 (stereo unspecified)	-	-
Cc1c(C(=O)N2CCN(C)CC2)sc2ncn(Cc3ccccc3F)c(=O)c12	-	-
Cn1nc(-c2nc(-c3cccc(F)c3)no2)c2c1CCN(C(=O)NC1CCCC1)C2	-	-
Nc1c(Br)cc(Cl)c2c1C(=O)c1ccccc1C2=O	-	-
Cc1ccc(C(=O)N2CCC(CC(=O)NCCCN3CCCCC3)CC2)cc1	-	-
CC(C)c1ccc(OCC(=O)Nc2nnc(-c3ccc(Br)o3)o2)cc1	52	-
CCSc1nnc(NC(=O)Cc2csc(Nc3cccc(C(F)(F)F)c3)n2)s1	-	-
Cc1nc2c(C(=O)NC(C)C)cnn2c(C)c1Cc1cccc(Cl)c1	70	-
COc1ccc(C2CC(c3cccc(Br)c3)Nc3ncnn32)c(OC)c1OC (stereo unspecified)	60	-
N#Cc1cccc(C(=O)N2CCCC(c3nc(CCNC(=O)C4CCC4)cs3)C2)c1 (stereo unspecified)	-	-
Cc1cccc(NC(=O)C2CC(=O)N(CCc3c[nH]c4ccc(Cl)cc34)C2)c1C (stereo unspecified)	71	-
O=[N+]([O-])c1cc(C(F)(F)F)ccc1NN=C1CCSc2ccc(F)cc21	.	-
CCOC(=O)Cn1cnc2c(-c3ccccc3)csc2c1=O	-	-
c1ccc(N2CCN(c3ccccc3)C2c2cccnc2)cc1	58	-
O=C1NC(=S)SC1=Cc1ccc(Sc2ccc(Cl)cc2)c([N+](=O)[O-])c1	.	69
CC(=O)Nc1ccc(Nc2ncc([N+](=O)[O-])cc2[N+](=O)[O-])cc1	-	-
Cc1ccc([N+](=O)[O-])cc1NC(=O)c1cnccn1	-	-
O=C(COc1ccc(F)cc1)N1CCN(C(=O)COc2ccc(F)cc2)CC1	-	-
O=C1Nc2cc(C(=O)N3CCN(c4ccc(Cl)cc4)CC3)ccc2N2CCCCC12 (stereo unspecified)	-	-
CCC(=O)N(c1ccccc1)C1CC(C)Nc2ccccc21 (stereo unspecified)	-	-
Cc1ccc2ccc(C(Nc3ccccn3)c3ccc(N(C)C)cc3)c(O)c2n1 (stereo unspecified)	100.0	-
COc1ccc(-c2ccc([C@H]3[C@@H]4C=CCC[C@@]4(C)C(=O)N3Cc3ccccc3)c(F)c2)cc1	-	-
CN1CCN(C(=O)c2ccc(N3CCNC(c4ccccc4)C3)nc2)CC1 (stereo unspecified)	-	-
COc1ccc(Cl)cc1NC(=O)CN1CCc2ccccc2C1C(=O)N1CCCCC1 (stereo unspecified)	64	-
SMILES	mHTT-CaM PPI inh	Pf apPOL inh
Cc1ccc(Cl)cc1NC(=O)N1CCCC(C)(C(=O)NCc2ccccc2)C1 (stereo unspecified)	-	-
O=C(NCc1cccs1)c1ccc(S(=O)(=O)NCc2ccc3c(c2)OCO3)o1	-	-
CCn1c(=O)c(C(=O)NCC(C)C)c(O)c2ccccc21	-	-
Cc1cc(OCC(=O)N2N=C3CCCCC3C2(O)C(F)(F)F)ccc1Cl (stereo unspecified)	80	-
COc1cccc(NC(=O)c2cccc(Br)c2)c1	-	-
CCCC(=O)NC(c1ccco1)c1cc(Cl)c2cccnc2c1O (stereo unspecified)	-	-
CCOc1ccc(N=c2scc(-c3ccc(Cl)s3)n2CCCO)cc1	-	-
O=C(Nc1cccc(Br)c1)c1ccc2nc(N3C(=O)CCC3=O)sc2c1	55	-
Cc1cc2cc([N+](=O)[O-])ccc2[nH]1	.	-
Cc1ccc(NC(=O)CN(C)S(=O)(=O)c2ccc3[nH]c4c(c3c2)CCCC4)cc1	-	-
COc1ccccc1CCC(=O)N1CCc2nc3cc(-c4ccccc4)[nH]n3c(=O)c2C1	-	-
Cc1cc(OCC(=O)N2N=C(c3ccccc3)CC2(O)C(F)(F)F)ccc1Cl (stereo unspecified)	100	-
COc1ccc(OCC2c3cc(OC)c(OC)cc3CCN2C(=O)c2ccc(OC)cc2)cc1 (stereo unspecified)	57	-
COc1ccc2nc(NC3=NC(c4ccccc4)CC(=O)N3)nc(C)c2c1 (stereo unspecified)	54	60
COc1ccc(-c2onc(C)c2C(=O)N2CCC(Cc3ccccc3)CC2)cc1	99.1	-
COc1cccc(/C=C2/N=C(c3ccc(Cl)cc3Cl)OC2=O)c1OC	-	-
N#CC1=C(N)OC2=C(CC/C2=C\c2cccc(F)c2)C1c1cccc(F)c1 (stereo unspecified)	94.0	-
CC1CCN(S(=O)(=O)c2ccc3[nH]c(=O)cc(C(=O)NCc4ccccn4)c3c2)CC1	-	-
Cc1cc(Br)cc2c1NC(=O)C2(O)N1CCOCC1 (stereo unspecified)	-	-
O=[N+]([O-])c1ccc(N2CCCC2)cc1SCc1ccco1	-	-
CC1=CC(C)(C)Nc2cc(C(C)(C)C)c(O)cc21	95	-
Cc1ccc(Cn2cc(CN3[C@@H](CC(C)C)COc4cc(Br)ccc4S3(=O)=O)nn2)cc1	-	-
CCOC(=O)Oc1ccc2c(=O)c(-c3ccccc3Cl)coc2c1	-	-
Cc1ccc(C2=NNC(C)(C3(C)NN=C(c4ccc(C)cc4)S3)S2)cc1 (stereo unspecified)	-	.
COc1ccc(C)cc1NC(=O)C1C2C=CC(C2)C1C(=O)O (stereo unspecified)	-	-
SMILES	mHTT-CaM PPI inh	Pf apPOL inh
COc1cccc(CC(=O)N2CCC3(CC2)Nc2cc(OC)ccc2-n2cccc23)c1	92	-
CCN1c2cc(Cl)ccc2C(=O)NC12CCN(C(=O)Nc1ccc(OC)cc1)CC2	-	-
COc1ccc(CSc2nc3ccccc3o2)cc1	-	-
CCOC(=O)COc1nc(C)cc(C)n1	-	-
O=C1C=CC(=O)N1c1cc(Sc2ccc(F)cc2)cc([N+](=O)[O-])c1	85.0	-
Cc1ccc(C2=NN(C(=O)CN3CCOCC3)C(c3ccccc3C)C2)cc1C (stereo unspecified)	51	-
COc1ccccc1NC(=O)c1c(NC(=O)c2ccccc2Cl)sc2c1CCCC2	-	-
CCN1CCN(c2ncc3c(n2)CCN(Cc2ccccc2F)C3)CC1	56	-
Cc1[nH]c2ccccc2c1CCNC(=O)/C(=C/c1ccc2c(c1)OCO2)NC(=O)c1ccccc1	75	-
Cc1c(NC(=O)c2ccccc2I)cccc1-c1nc2ccccc2s1	-	-
COc1nc(C)nc2onc(-c3ccc(C)s3)c12	-	.
O=C(COc1ccc(F)cc1)N1CCC(CCOc2ccncc2)CC1	-	-
Cc1cc(C)cc(-n2ccnc2SCC(=O)Nc2cccc(C(F)(F)F)c2)c1	52	-
Cc1ccnc(NC(=O)CSc2ccccn2)c1	.	-
CCCc1cc2c(=O)c(-c3ccc4c(c3)OCCCO4)coc2cc1OS(C)(=O)=O	-	-
